In the library only some 3.5% were active in any assay of this set; here they are far more common.
ERa coact inh: blocks coactivator binding to human estrogen receptor alpha | actives 1.7% (n = 86,000) | inhibition, % at 25.6 µM | TR-FRET ER-alpha LBD / SRC-1 peptide, estradiol-bound | P03372 | AID 629; in the data active = inhibition above about 50%;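 also: 0% = receptor plus peptide control and 100% = peptide only without receptor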
CD11b adhes inh: blocks human CD11b/CD18 adhesion to fibrinogen; actives 0.54% (n = 93,000); K562 CD11b/CD18 adhesion to fibrinogen, ATPlite luminescence; Mn2+ added to activate the integrin; P05107+P11215; inhibition, % at 10 µM;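 active = primary inhibition of 50% or more at 10 µM, then 40% or more on retest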
Target sequence (P05107 whole entry, looked up, other chains not shown): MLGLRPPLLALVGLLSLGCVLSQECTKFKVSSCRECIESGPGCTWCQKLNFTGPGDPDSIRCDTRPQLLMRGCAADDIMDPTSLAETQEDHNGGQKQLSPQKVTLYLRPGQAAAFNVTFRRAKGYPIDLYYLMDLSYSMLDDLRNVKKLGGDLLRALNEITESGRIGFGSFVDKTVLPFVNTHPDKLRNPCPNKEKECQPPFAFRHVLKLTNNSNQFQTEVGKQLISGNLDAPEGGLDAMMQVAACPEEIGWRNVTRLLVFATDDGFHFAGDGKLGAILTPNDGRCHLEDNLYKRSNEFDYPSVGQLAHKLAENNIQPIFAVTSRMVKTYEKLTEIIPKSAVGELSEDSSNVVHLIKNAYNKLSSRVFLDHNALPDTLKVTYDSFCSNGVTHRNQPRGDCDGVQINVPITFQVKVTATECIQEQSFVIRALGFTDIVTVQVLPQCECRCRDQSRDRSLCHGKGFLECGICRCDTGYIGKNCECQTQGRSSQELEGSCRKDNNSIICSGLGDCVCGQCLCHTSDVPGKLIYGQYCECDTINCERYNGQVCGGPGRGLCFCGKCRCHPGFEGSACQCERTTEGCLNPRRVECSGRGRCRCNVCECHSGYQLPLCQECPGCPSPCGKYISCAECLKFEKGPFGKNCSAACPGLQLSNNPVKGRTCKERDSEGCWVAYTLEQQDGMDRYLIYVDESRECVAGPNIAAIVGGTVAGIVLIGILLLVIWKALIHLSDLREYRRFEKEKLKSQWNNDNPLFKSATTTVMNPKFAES
CD11b adhes enh: enhancers of human CD11b/CD18 binding to fibrinogen. activation, % at 10 µM. K562 CD11b/CD18 adhesion to fibrinogen, ATPlite luminescence. actives 0.07% (n = 93,000);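 active = 10 µM primary screen giving 50% or more activity, confirmed by 40% or more on retest at that dose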
FAK inh: inhibitors of human focal adhesion kinase. biochemical FAK kinase activity assay. inhibition, %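 (tested at 7 µM)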. actives 0.84% (n = 97,000); in the data active = inhibition above about 19%;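 also: 0% = DMSO and 100% = reference compound high control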
ERb SRC1 inh: ER-beta (human) coactivator binding inhibition; Q92731; TR-FRET ER-beta LBD / SRC1-Cy5 peptide binding; receptor agonist-loaded with 1 µM estradiol; inhibition, % at 25.6 µM; actives 1.3% (n = 86,000); AID 633;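 active = compounds whose percent inhibition of the receptor-coactivator binding signal exceeds about 50% in the single-dose screen, limit read from the data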;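 also: 0% = receptor plus peptide wells without compound and 100% = peptide-only wells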
ERa SRC1 pot: ER-alpha (human) coactivator binding potentiation; P03372; TR-FRET ERalpha-LBD/SRC-Cy5 coactivator binding, 2 h; 100 = basal binding, no effect; coactivator binding (% of control), % at 25.6 µM; actives 1.3% (n = 86,000); AID 639; in the data active = activity above about 200%;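 also: binding measured in presence of low estradiol as agonist stimulus; 0% = peptide alone without receptor and 100% = receptor with peptide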
The depositor's hits bear a star; · = no result given; [ ] = dose if it differs, or a comment.

SMILES | ERa coact inh | CD11b adhes inh | CD11b adhes enh | FAK inh | ERb SRC1 inh | ERa SRC1 pot
CCOC(=O)c1c2c(n(C)c1C)C(=O)C(=O)c1ccc(Br)cc1-2 | 12 | · | · | 40* | 6 | 98
CC1=CC(C)(C)N(S(=O)(=O)c2ccc(C)cc2)c2ccccc21 | -24 | 52* | -5 | 0 | 0 | 171
O=C(CN1C(=O)C2C3C=CC(C3)C2C1=O)NCc1ccco1 (stereo not given) | -8 | · | · | -1 | -5 | 99
COc1ccccc1CNC(=O)c1cnccn1 | 61*[fluorescence artefact?] | -1 | 6 | -1 | 37 | 94
COc1ccc(C2C(C(=O)Nc3ccccc3OC)=C(C)Nc3ncnn32)cc1 (stereo not given) | -5 | -11 | -3 | 6 | -11 | 110
CCOc1cc(/C=C2\C(=O)N(c3ccc(C(N)=O)cc3)N=C2C)ccc1OC(=O)c1cccs1 | · | 8 | 81* | 5 | · | ·
CC1(C)Cc2ccccc2C(c2cc3ccccc3oc2=O)=N1 | -1 | · | · | -1 | 1 | 98
CCOC(=O)CSc1nnc(Cc2cc(=O)[nH]c(=O)[nH]2)n1-c1ccc(Cl)cc1 | 0 | -19 | -4 | -2 | 96*[fluorescence artefact?] | 119
C/C(N)=C(/C#N)C(=O)CSc1nnc(COc2ccccc2Cl)o1 | 58* | 3 | -2 | 2 | 59* | 77
COc1cc(-n2c(=O)c3ccccc3n(Cc3ccccc3)c2=O)cc(OC)c1OC | 4 | 4 | 8 | 1 | 1 | 144
COc1ccc(-c2nnc(-c3cc4c(ccc5ccccc54)oc3=O)o2)cc1 | 52* | 1 | 14 | 7 | 20 | 120
N#Cc1c(N)nc(SCc2ccncc2)c(C#N)c1-c1cccs1 | -1 | -9 | 2 | · | -6 | 267*[fluorescence artefact?]
COCCN1C(=O)C(=O)/C(=C(/O)c2ccc3c(c2)OCCO3)C1c1ccc(C(=O)OC)cc1 (stereo not given) | -7 | -2 | -4 | -1 | -10 | 91
CCCCNC(=O)c1sc(=S)n(-c2ccccc2OC)c1N | -21 | -19 | 5 | 4 | 5 | 79
Cc1cc(NC(=O)CSc2nnc(-c3ccco3)o2)no1 | 2 | -11 | 3 | -1 | 0 | 255*[fluorescence artefact?]
CC1=CC2(O)OCCN(CCO)C2=CC1=O (stereo not given) | 78*[fluorescence artefact?] | · | · | 5 | 86*[fluorescence artefact?] | 25
O=C(Oc1cc2oc(=O)c3c(c2cc1Cl)CCCC3)c1ccco1 | 46 | · | · | -1 | 17 | 165
Cc1nc(NC(=O)c2ccc(Cl)cc2)sc1-c1csc(Nc2cccc(F)c2)n1 | · | · | · | 2 | · | ·
O=c1c2c(nc3cc(-c4cccc(Cl)c4)[nH]n13)CCC2 | 24 | · | · | -2 | -1 | 80
COc1ccc2cc3c(N)nn(C(=O)Cc4ccc(Cl)cc4)c3nc2c1 | 60* | -9 | 2 | 3 | 46 | 77
CCOC(=O)c1cnn(-c2sc(C(=O)OCC)c(C)c2C(=O)OCC)c1N | 63*[fluorescence artefact?] | · | · | -10 | 64*[fluorescence artefact?] | 29
O=C(CSc1nc2scc(-c3ccco3)c2c(=O)n1-c1ccccc1)NCC1CCCO1 (stereo not given) | 62* | 0 | -3 | 19 | 55* | 143
Cc1cccc(-n2ccnc2SCC(=O)Nc2nccs2)c1C | 3 | -6 | -5 | -2 | -5 | 108
O=C(CSc1nnc2scc(-c3ccccc3)n12)Nc1ccc2c(c1)OCCO2 | -10 | -4 | 6 | -2 | -5 | 126
C=CCc1ccc(OCCOCCOc2ccccc2[N+](=O)[O-])c(OC)c1 | · | · | · | 0 | · | ·
SMILES | ERa coact inh | CD11b adhes inh | CD11b adhes enh | FAK inh | ERb SRC1 inh | ERa SRC1 pot
CCC1CCc2c(sc(NC(=O)c3ccoc3C)c2C(N)=O)C1 (stereo not given) | 2 | -2 | 50 | 7 | 7 | 103
Cc1oc(-c2ccc(Cl)cc2)nc1CSCC(=O)NCCCN1CCOCC1 | -2 | -3 | -2 | -5 | -4 | 92
Clc1ccc(-c2nn3c(-c4ccncc4)nnc3s2)c(Cl)c1 | 11 | 2 | 9 | · | 29 | 330*
CC(=O)Nc1ccc(OC(=O)CC2SC(=O)NC2=O)cc1 (stereo not given) | 41 | -8 | -3 | 0 | 56* | 70
CC(=O)Cn1c(CN2CC(C)CC(C)C2)nc2c1c(=O)n(C)c(=O)n2C (stereo not given) | -8 | 10 | 2 | -3 | -13 | 105
CC(=O)N1C(=O)C(=C2C=C(C)OC(C)=C2)c2ccccc21 | -11 | 14 | -3 | 7 | -2 | 119
CC1CCCC(C)N1C(=O)Nc1cccc(Cl)c1 (stereo not given) | 22 | -15 | -1 | -1 | 53* | 84
